# Screens as filed in PubChem BioAssay.
# VDR inhibitor = vitamin D3 receptor (human) inhibition; P11473; VDR-SRC2-3 peptide fluorescence polarization, 2 h; Potency, µM, inactives show max response, negative = inhibition, most hits filed as inhibitors; 0.93% of 400,000 active; AID 504847; note: % is set by controls: 0 for no effect and ±100 for the full control effect
#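 Inhibition of the VDR/SRC2-3 peptide interaction is quantified by fluorescence polarization. Compounds (23 nl, pintool) incubate with the reagents for 2 hours at ambient room temperature.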
# KAT2A inh = GCN5L2 (KAT2A) acetyltransferase inhibition; Potency, µM (top dose mostly 58.9 µM), inactives show at the top dose activity change, negative = inhibition, actives largely listed as inhibitors; 0.21% of 390,000 active; GCN5L2 HAT assay, ThioGlo1 CoA-SH fluorescence; note: % is set by controls: 0 for no effect and ±100 for the full control effect
#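 Titration-based screen in which CoA formation is detected via maleimide probe ThioGlo1 (50uM) turning fluorescent on thiol reaction; substrates H3(1-25) 75uM and acetyl-CoA 70uM, GCN5L2 20nM, 20 min incubation at room temperature.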
# PLK1 PBD inh = PLK1 (human) polo-box domain binding inhibition | AID 720504 | 2.8% of 360,000 active | Potency, µM, inactives show max response, negative = inhibition, actives largely listed as inhibitors | Plk1 PBD binding of FITC phosphopeptide, fluorescence polarization; note: series mostly up to about 57 µM; % is set by controls: 0 for no effect and ±100 for the full control effect; nearly all actives have a fitted effect of over 65% in size
# Target sequence (P53350 whole entry, looked up, the tested form may be a part): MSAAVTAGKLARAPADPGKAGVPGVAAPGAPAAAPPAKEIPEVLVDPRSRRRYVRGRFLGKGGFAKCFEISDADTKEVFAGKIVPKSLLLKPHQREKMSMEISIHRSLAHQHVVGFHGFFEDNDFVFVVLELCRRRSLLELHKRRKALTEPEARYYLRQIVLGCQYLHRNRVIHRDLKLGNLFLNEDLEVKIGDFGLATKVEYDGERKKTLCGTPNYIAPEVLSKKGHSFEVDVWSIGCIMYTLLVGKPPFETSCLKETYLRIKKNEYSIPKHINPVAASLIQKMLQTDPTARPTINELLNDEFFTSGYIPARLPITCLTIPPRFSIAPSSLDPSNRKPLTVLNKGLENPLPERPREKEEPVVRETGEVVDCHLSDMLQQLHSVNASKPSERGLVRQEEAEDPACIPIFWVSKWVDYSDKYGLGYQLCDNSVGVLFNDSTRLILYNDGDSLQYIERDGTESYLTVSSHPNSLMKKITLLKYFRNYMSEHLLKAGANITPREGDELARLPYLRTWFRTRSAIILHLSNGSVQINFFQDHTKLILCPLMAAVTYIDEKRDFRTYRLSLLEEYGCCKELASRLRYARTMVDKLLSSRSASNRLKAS
# TSG101-PTAP inh = blocks PTAP/TSG101 interaction to inhibit HIV-1 budding; Potency, µM (highest dose often 115 µM), without a hit: at the highest dose activity change, negative = inhibition, usual class: inhibitors; Q99816; Fluorescence polarization, FITC-PTAP peptide / Tsg101 binding; 340,000 tested, under 10 active; AID 493005; active = well fitted inhibition curve with a large enough effect in the main read-out, with a control signal flat, not every such curve was filed as active; inconclusive = small, poorly fitted or top-dose-only effect, or effect the other way, or a change in a side signal; inactive = no such curve, though single readings can be large or run the other way; note: % of control where 0% means no effect
#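 Steps: Tsg101 binding domain dispensed (10 uM final), compounds pinned in DMSO, FITC-labeled PTAP-motif peptide added (50 nM final); after 20 min binding at room temperature, polarization measured.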
# USP1-UAF1 inh = blocks the human USP1/UAF1 deubiquitinase complex. Potency, µM (series often up to 57.1 µM), inactives show at the top dose activity change, negative = inhibition, actives largely listed as inhibitors. recombinant USP1/UAF1, Ub-Rhodamine cleavage fluorescence. O94782. AID 743255. 0.23% of 390,000 active; note: % is set by controls: 0 for no effect and ±100 for the full control effect; nearly all actives have a fitted effect of over 60% in size
#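 1 nM enzyme complex + cpd, 15 min RT; start with Ub-Rho 150nM final; kinetic fluorescence ex 480/em 540, 6 reads q60 s. Buffer 50mM HEPES pH 7.8, 0.5mM EDTA, 0.1 mg/ml BSA, 1mM TCEP, 0.01% Tween-20.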
# Numbers without * were called inactive; ? = inconclusive; . = not tested or not shown; ! = not confirmed by another sample. Shown are actives, neighbours in structure and some others; about 3% of the full set was active somewhere. Unless noted, calls come from the whole dose curve; as a rule, active = well fitted curve in the direction sought with a large enough effect; inconclusive = small, poorly fitted or top-dose-only effect, or another doubt; inactive = no such curve, though single readings can be large; an effect the other way counts as inactive or inconclusive. Potency is the fitted concentration of half-maximal effect.
SMILES,VDR inhibitor,KAT2A inh,PLK1 PBD inh,TSG101-PTAP inh,USP1-UAF1 inh
CC(=O)c1cc(NC(=O)c2cccc(C(F)(F)F)c2)c(=O)oc1C,?,4%,24µM*,-2%,1%
O=C(CSc1ncc2c(n1)-c1ccccc1N(Cc1ccccc1)S2(=O)=O)Nc1ccccc1,0%,-16%,.,.,-10%
COc1ccc(-n2ncc(C(=O)Nc3ccc4c(c3)OCCO4)c2C2CCN(C(=O)OC(C)(C)C)CC2)cc1,5%,-5%,.,.,?
O=S(=O)(NN1CCOCC1)c1ccc(Br)s1,?,-27%,3µM*,-5%,-19%
CC(C)(C)NC(=O)C(=O)NCCC1=CCCCC1,-4%,0%,21µM*,-1%,-14%
Cc1cc(=O)n(Cc2ccccc2)c(O)c1C#N,-11%,-19%,-27%,-5%,-14%
O=C(O)c1cc(O)ccc1O,3%,.,-5%,1%,-24%
CN(C)c1ncc2nc(CCc3ccccc3)c(=O)n(Cc3cccs3)c2n1,?,-19%,.,.,.
CC(=O)Nc1c(C(=O)Nc2cccc(C)c2)nnn1-c1ccc(C)cc1,-7%,-6%,.,.,-26%
NC(=O)CSc1nnc2ccc(-c3ccc(F)cc3)nn12,-21%,-11%,15µM*,-7%,-7%
O=c1c2ccccc2sn1-c1ccc(S(=O)(=O)N2CCCC2)cc1,?,0.5µM*,1.1µM*,1%,-16%
O=[N+]([O-])c1ccc(SCCc2ccncc2)cc1,?,-15%,19µM*,-8%,?
COc1ccc(N2CCN(Cc3nc4c(c(=O)n(C)c(=O)n4C)n3C(C)C)CC2)cc1,14%,2%,.,.,?
CCN(CC)c1ccc(C=C2C(=O)OC3(CCCCC3)OC2=O)cc1,?,-19%,-22%,0%,-17%
O=C(C1CC1)N1CCc2cc(S(=O)(=O)N3CCOCC3)ccc21,13%,-13%,-6%,-2%,-5%
Cc1cc(C)n2nc(C(=O)NCc3ccccc3)nc2n1,1%,-20%,-6%,-3%,-7%
CSc1nc(O)c(C(c2ccc(OC(C)C)cc2)c2c(O)nc(SC)[nH]c2=O)c(=O)[nH]1,22µM*,.,11µM*,0%,3%
COC(=O)c1sccc1NC(=O)CC1C(=O)NCCN1C(=O)c1ccc(N(C)C)cc1 (stereo unspecified),-1%,-25%,-1%,-5%,-13%
c1ccc(CNc2nc(-c3ccoc3)nc3ccccc23)cc1,32µM*,-20%,.,.,.
Cc1ccc(/C(C#N)=C\c2ccc(N3CCOCC3)o2)cc1,?,-6%,12%,11%,25µM*
O=C(CSc1cccc[n+]1[O-])Nc1ccccc1Oc1ccccc1,?,-12%,30µM*,-1%,-6%
COc1ccc(C2=CC(c3ccco3)n3ncnc3N2)cc1 (stereo unspecified),11%,?,34µM*,?,?
CC(C)C(=O)N1CCc2cc(-c3csc(N)n3)ccc21,-19%,-7%,24µM*,-8%,-12%
Cc1ccc(/C=C/C(=O)OCC(=O)N2CC(=O)Nc3ccccc32)o1,-24%,3%,27µM*,-2%,?
CCc1ccccc1NC(=O)c1sc2nc(C)cc(C)c2c1N,?,-8%,24µM*,-10%,-13%
SMILES,VDR inhibitor,KAT2A inh,PLK1 PBD inh,TSG101-PTAP inh,USP1-UAF1 inh
c1ccc(CCc2cn(C[C@H]3CC[C@@H]([C@@H]4CC[C@H](Cn5cc(CCc6ccccc6)nn5)O4)O3)nn2)cc1,?,1%,27µM*,-6%,14%
COCCn1c(SCc2ccc(F)cc2)nc2c1c(=O)[nH]c(=O)n2C,?,-4%,11µM*,-4%,-6%
CCc1ccccc1NC(=O)Cn1c(=O)n(-c2ccc(C)cc2)c(=O)c2c1c1cc(C)ccc1n2C,11%,-10%,.,.,-10%
O=C(NCCCn1ccnc1)/C(=C/c1ccccc1)NC(=O)c1ccccc1,-2%,-9%,24µM*,-2%,-4%
O=C(CCCCCn1c(=O)[nH]c2ccsc2c1=O)NCc1ccccc1,?,0%,.,.,?
CCCCCCCCCCCCC/C=C/[C@@H](O)[C@H](CO)NC(=O)CCCCCCCCCCCCCCC,-6%,26%,.,.,.
CN(C)c1cc(Nc2ccc(O)cc2)c([N+](=O)[O-])c2nonc12,-16%,1%,?,-7%,-19%
Cn1nc([N+](=O)[O-])nc1Oc1ccccc1N,2%,-6%,0%,-3%,-4%
COc1ccc(CSc2ccc(-c3nc4ccccn4c3NCc3ccccc3)cc2OC)cc1,2%,-14%,1%,-2%,-31%
CC(=O)Nc1cccc(Nc2nc3ccccc3n3c(C)nnc23)c1,16%,-3%,.,.,-13%
Cc1cccc(NC(=S)NNc2cccc(Cl)c2)c1,28µM*,0%,27µM*,-2%,-23%
Cc1cc2oc(C(=O)N(Cc3ccc(N(C)C)cc3)Cc3ccco3)c(C)c2cc1Cl,2%,2%,.,.,-19%
Cc1ccc(NC(=O)CN(C)Cc2c(O)ccc3ccccc23)cc1,79µM*,-10%,3.8µM*,-2%,-16%
O=C(O)c1cc(O)c2c(c1)[C@H]([C@H]1c3cc(C(=O)O)cc(O)c3C(=O)c3c(O[C@@H]4O[C@H](CO)[C@@H](O)[C@H](O)[C@H]4O)cccc31)c1cccc(OC3O[C@H](CO)[C@@H](O)[C@H](O)[C@H]3O)c1C2=O (stereo partly specified),?,0.71µM*,1.7µM*,-24%,7.1µM*
O=C(NC(=S)Nc1ccc(N2CCOCC2)cc1)c1ccc2c(c1)OCCO2,?,-4%,8.4µM*,2%,-22%
COc1cccc(Cn2c(=O)c(-c3ccc(Cl)cc3)nc3cnc(N4CCNCC4)nc32)c1,68%,-29%,.,.,.
COc1cccc(-n2c(COc3ccc(C)cc3)nnc2SCC(N)=O)c1,-17%,-2%,-7%,-3%,-16%
CCCN1C(=O)/C(=c2\sc3nc(=O)c(Cc4ccc(C)cc4)nn3c2=O)c2ccccc21,?,-7%,30µM*,2%,-5%
Cc1cc(NC(=O)Nc2ccc(N(C)C)cc2)c2cc(F)cc(F)c2n1,18µM*!,0%,.,.,.
CCNC(=O)c1ccccc1SCc1ccccc1,-4%,-26%,8%,-7%,-6%
N#C/C(=C\c1ccc(N2CCOCC2)o1)C(=O)NCC1CCCO1 (stereo unspecified),0%,-8%,80%,?,?
COc1ccc2cc(CO)c(Cl)nc2c1,-15%,0%,6.7µM*,-2%,-10%
N#Cc1c(-c2ccccc2)cc(-c2ccccc2)nc1SCC(O)CS(=O)(=O)Cc1ccccc1 (stereo unspecified),?,-6%,.,.,-24%
NC(=O)NC(=O)COC(=O)/C=C/c1cccc(Br)c1,-15%,-4%,-2%,-8%,-21%
O=C(NCC(c1ccco1)N1CCCCC1)c1ccc(COc2ccc(Cl)cc2)cc1 (stereo unspecified),8%,.,8%,1%,-24%
